KAT2A inh: inhibitors of human GCN5L2 histone acetyltransferase | Q92830 | GCN5L2 HAT assay, ThioGlo1 CoA-SH fluorescence | Potency, µM (highest dose often 58.9 µM), without a hit: top-dose activity change, negative = inhibition, hits mostly inhibitors | 390,000 tested, 0.21% active | AID 504327
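Free CoA generated was detected with ThioGlo1 (50uM) fluorescence at Ex340nm/Em540nm, read immediately and after 20 min at room temperature. Enzyme, 20 nM in HEPES pH 7.5 buffer, saw compounds 15 min before adding 75uM H3(1-25) peptide and 70uM acetyl-CoA.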
RECQ1 helicase: inhibitors of human RECQ1 DNA helicase; P46063; RECQ1 DNA unwinding, red fluorescence kinetic read; 240,000 tested, 0.54% active; Potency, µM (highest dose often 57.3 µM), for inactives: top-dose activity, negative = inhibition, actives largely listed as inhibitors;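 further: plate controls were vehicle for no effect and no enzyme for full effect; nearly all actives have a fitted effect of over 30% in size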
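50 nM RECQ1T1 preincubated 15 min with compound in Tris pH 8.0 buffer with MgCl2, DTT, Tween-20 and 2.5 ug/ml poly(dI-dC); started with 200 nM TAMRA/BHQ-2 forked duplex and 2 mM ATP. Unwinding read as fluorescence (525/598 nm), two reads 2 h apart.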
BLM inh: blocks DNA unwinding by human BLM helicase. P54132. recombinant BLM DNA unwinding, fluorescence dequenching. Potency, µM (top dose mostly 56.1 µM), inactives show at the highest dose activity change, negative = inhibition, actives largely listed as inhibitors. 350,000 tested, 0.2% active;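 further: plate controls were vehicle for no effect and no enzyme for full effect; nearly all actives have a fitted effect of over 35% in size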
APE1 inh-1: APE1 (human) endonuclease inhibition; Potency, µM (titrated, usually from 65.8 µM), without a hit: at the highest dose activity change, negative = inhibition, most hits filed as inhibitors; 350,000 tested, 0.35% active; AID 2517; recombinant APE1, TAMRA/BHQ-2 abasic DNA cleavage fluorescence; P27695;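 further: plate controls were vehicle for no effect and reference inhibitor for full effect; nearly all actives have a fitted effect of over 55% in size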
Target sequence (P27695 whole entry, looked up): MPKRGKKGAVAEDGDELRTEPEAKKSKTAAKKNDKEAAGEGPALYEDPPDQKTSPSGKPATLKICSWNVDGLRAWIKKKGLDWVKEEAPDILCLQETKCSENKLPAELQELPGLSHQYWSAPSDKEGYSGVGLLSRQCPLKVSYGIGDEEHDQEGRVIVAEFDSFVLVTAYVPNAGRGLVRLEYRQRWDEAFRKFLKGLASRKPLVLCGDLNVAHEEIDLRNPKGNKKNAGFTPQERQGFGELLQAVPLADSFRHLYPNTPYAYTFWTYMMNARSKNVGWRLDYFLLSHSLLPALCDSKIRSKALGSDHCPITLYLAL
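APE1 at 0.75 nM preincubated 15 min at room temperature with compound. Reaction then started with 50 nM double-stranded THF-abasic substrate labelled with TAMRA/BHQ-2, and 525/598 nm fluorescence read kinetically. Activity taken as third-minus-first read difference, normalized to DMSO and NSC13755 controls.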
TDP1 block: TDP1 (human) enzyme inhibition; Q9NUW8; recombinant TDP1, AlphaScreen DNA substrate cleavage; Potency, µM (titrated, usually from 130 µM), for the others: at the highest dose activity change, negative = inhibition, most hits filed as inhibitors; 350,000 tested, 0.28% active; further: nearly all actives have a fitted effect of over 40% in size
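Steps: enzyme plus compound, 15 min RT; add biotin/phosphotyrosine-FITC oligonucleotide (15 nM final), react 5 min; add donor/acceptor beads (10 ug/ml final), 10 min; read AlphaScreen. Tdp1 at 1 nM final.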
Lamin A splicing: modulators of lamin A splicing; Potency, µM (series often up to 46.1 µM), for inactives: top-dose ratio change, negative = inhibition, hits mostly inhibitors; AID 1487; HeLa LMNA splicing GFP/RFP minigene ratio, 48 h; 200,000 tested, 0.01% active; active means well fitted inhibition curve with a large enough effect in the signal ratio, with a control signal flat, not every such curve was filed as active; inconclusive means small, poorly fitted or top-dose-only effect, or effect the other way, or a change in a side signal; the % refers to the signal ratio
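Read-out is the ratio of GFP to DsRed2 object intensity, acquired by 488 nm laser-scanning cytometry on HeLa lamin A-EGFP minigene reporter cells. Compound incubation 48 hrs at 37 °C in Opti-MEM with 2% FBS; DMSO 0.5% final.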
DNA dye displace: DNA dye displacement counter-screen activity; shares compounds with APE1 inh-1; DNA fluorescent dye displacement counterscreen, fluorescence; Potency, µM (titrated, usually from 28.5 µM), inactives show at the top dose activity change, negative = inhibition, actives largely listed as inhibitors; 480 tested, 7% active;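 further: loss of thiazole orange fluorescence as the dye is displaced from duplex DNA; 0% = ThO with dsDNA and no compound and -100% = ThO without dsDNA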
EndoIV counter: blocks E. coli endonuclease IV DNA cleavage; shares compounds with APE1 inh-1; E. coli Endo IV, fluorogenic AP-site DNA cleavage; Potency, µM (doses to about 27.1 µM), for inactives: at the top dose activity change, negative = inhibition, actives largely listed as inhibitors; 560 tested, 4% active; AID 2565;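 further: plate controls were uninhibited enzyme wells for no effect and no enzyme buffer wells for full effect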
APE1 inh-2: confirmation of inhibitors of human APE1 endonuclease; 750 tested, 44% active; purified APE1, fluorogenic abasic-site DNA cleavage; shares compounds with APE1 inh-1; Potency, µM (highest dose often 57.1 µM), for inactives: at the highest dose activity change, negative = inhibition, usual class: inhibitors; AID 2572; further: nearly all actives have a fitted effect of over 30% in size
APE1 FP: APE1 (human) DNA binding inhibition, fluorescence polarization; shares compounds with APE1 inh-1; Potency, µM (titrated, usually from 28.5 µM), for inactives: at the top dose activity, negative = inhibition, hits mostly inhibitors; APE1 binding to TAMRA-labelled double-stranded DNA, fluorescence polarization displacement; 480 tested, 7% active
An asterisk follows results filed as active; [ ] = another dose, or the depositor's remark. Compounds with a hit are over-represented: about 0.9% of the library has one in this group of screens. Unless noted, the call rests on the fitted dose curve; in most records, active means well fitted curve in the direction sought with a large enough effect; inconclusive means small, poorly fitted or top-dose-only effect, or another doubt; inactive means no such curve, though single readings can be large; an effect the other way counts as inactive or inconclusive. Unless noted, on the % scale 0 is the no-effect control and ±100 the full control effect; potency means the concentration at half of the fitted maximal effect.

For COC/C=C/C1=CC2=CC(=O)C(C)(OC(=O)c3ccco3)C(=O)C2=CO1 (configuration not stated) the results were KAT2A inh -0.2%, RECQ1 helicase 28.2µM*, BLM inh -14.3%, APE1 inh-1 20µM*, TDP1 block -13.7%, DNA dye displace inconclusive, EndoIV counter inconclusive, APE1 inh-2 inconclusive and APE1 FP 12.6µM*.
`NC(=O)c1cc[n+](CC2=C(C(=O)O)N3C(=O)[C@@H](NC(=O)[C@@H](c4ccccc4)S(=O)(=O)[O-])[C@H]3SC2)cc1` gave KAT2A inh -0.4%, RECQ1 helicase -4.2%, APE1 inh-1 inconclusive, TDP1 block 11.2µM*, Lamin A splicing -12.7%, EndoIV counter 3.0%[57.1 µM] and APE1 inh-2 -75.8%.
`CC(C(=O)O)N1C(=O)/C(=C/C=C/c2ccco2)SC1=S` (configuration not stated) gave KAT2A inh 7.94µM*, RECQ1 helicase 6.31µM*, BLM inh inconclusive, APE1 inh-1 2.82µM*, TDP1 block inconclusive, Lamin A splicing -7.6%, DNA dye displace 6.8%, EndoIV counter 97.2%, APE1 inh-2 0.891µM* and APE1 FP 12.6µM*.
O=C1NN(c2ccccc2)C(=O)/C1=C/c1ccc(-c2ccc(Cl)c(C(=O)O)c2)o1 was read as KAT2A inh -26.3%, RECQ1 helicase inconclusive, BLM inh -10.6%, APE1 inh-1 12.6µM*, TDP1 block 15.8µM*, Lamin A splicing inconclusive, DNA dye displace inconclusive, EndoIV counter -4.3%, APE1 inh-2 22.4µM* and APE1 FP inconclusive.
Screening N#C/C(=C\c1ccc(O)c(O)c1)C(=O)c1ccc(O)c(O)c1 returned KAT2A inh -11.0%, RECQ1 helicase 1.58µM*, APE1 inh-1 0.0947µM*, Lamin A splicing inconclusive, EndoIV counter inconclusive and APE1 inh-2 0.199µM*.
Screening O=c1ccc2c(OCCCCc3ccccc3)c3ccoc3cc2o1 returned KAT2A inh -15.3%, RECQ1 helicase -2.0%, APE1 inh-1 -4.0%, TDP1 block -11.8%[56.1 µM], Lamin A splicing inconclusive, EndoIV counter -12.1%[57.1 µM] and APE1 inh-2 -30.4%.
Screening COc1ccc(OCC(=O)OCCN2C(=O)c3ccccc3C2=O)cc1 returned KAT2A inh -4.9%, RECQ1 helicase -10.0%, BLM inh -20.6%, APE1 inh-1 inconclusive, Lamin A splicing -2.4%, DNA dye displace -8.5%, EndoIV counter 4.5%, APE1 inh-2 inconclusive and APE1 FP 8.2%.
For Cc1cccc(N2NC(=O)/C(=C/c3ccc(-c4ccc(Cl)c(C(=O)O)c4)o3)C2=O)c1 the results were KAT2A inh -24.6%, RECQ1 helicase inconclusive, BLM inh -12.2%, APE1 inh-1 17.8µM*, TDP1 block 11.2µM*, DNA dye displace -13.6%, EndoIV counter 2.5%, APE1 inh-2 inconclusive and APE1 FP 1.1%.

Compound activity from PubChem BioAssay.
